According to PubChem BioAssay (NCI):
The panel holds about 83,000 compounds, 20% with a hit somewhere; the sample as a whole holds those more often.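 Negative percent growth values reflect cell death: -40 means 40% of the cells present at the start died, and -100 means all died.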 A number with no mark means an inactive call. Active and inactive are the calls of the source. Rule for the calls: active = growth percent below 10; inactive = the rest.

Experiments:
Experiment in all cases: NCI-60 one-dose screen, 48 h (100 = growth as untreated, 0 = no growth, -100 = all killed)
Settings in all cases: 10 µM
K-562 leukemia = tested on: K-562 leukemia
MALME-3M melanoma = tested on: MALME-3M melanoma
MDA-MB-231 breast = tested on: MDA-MB-231 breast
RXF 393 renal = tested on: RXF 393 renal
SF-268 CNS = tested on: SF-268 CNS
SF-295 CNS = tested on: SF-295 CNS
SF-539 CNS = tested on: SF-539 CNS
UACC-257 melanoma = tested on: UACC-257 melanoma
M14 melanoma = tested on: M14 melanoma
HCT-15 colon = tested on: HCT-15 colon
HT29 colon = tested on: HT29 colon
SNB-75 CNS = tested on: SNB-75 CNS
SNB-19 CNS = tested on: SNB-19 CNS
U251 CNS = tested on: U251 CNS
PC-3 prostate = tested on: PC-3 prostate
SK-MEL-5 melanoma = tested on: SK-MEL-5 melanoma
UACC-62 melanoma = tested on: UACC-62 melanoma
LOX IMVI melanoma = tested on: LOX IMVI melanoma
SK-MEL-28 melanoma = tested on: SK-MEL-28 melanoma
SK-MEL-2 melanoma = tested on: SK-MEL-2 melanoma

SMILES	growth (K-562 leukemia)	growth (MALME-3M melanoma)	growth (MDA-MB-231 breast)	growth (RXF 393 renal)	growth (SF-268 CNS)	growth (SF-295 CNS)	growth (SF-539 CNS)	growth (UACC-257 melanoma)	growth (M14 melanoma)	growth (HCT-15 colon)	growth (HT29 colon)	growth (SNB-75 CNS)	growth (SNB-19 CNS)	growth (U251 CNS)	growth (PC-3 prostate)	growth (SK-MEL-5 melanoma)	growth (UACC-62 melanoma)	growth (LOX IMVI melanoma)	growth (SK-MEL-28 melanoma)	growth (SK-MEL-2 melanoma)
CCN1Cc2c(/C=C/c3ccccc3)nc3ccc(OC)cc3c2N(c2cccc(Cl)c2)C1	51.1%	95.9%	74%	107%	102%	92.8%	75.1%	41.5%	78.4%	57.8%	64.2%	63.6%	93.3%	76%	20.2%	20.6%	52.3%	73%	95.9%	77.5%
COc1ccc(Cl)cc1C(=O)Nc1nc2ccc(Cl)cc2s1	86.8%	83.3%	70.9%	95%	83.2%	170%	86.4%	102%	95.1%	86.5%	109%	74.3%	103%	87.3%	84.4%	92.8%	91.5%	81.2%	105%	104%
CC/C(=C(/c1ccc(OCCN(C)C)cc1)c1ccc(OC(=O)CCCCCCCCC(=O)c2c(C)[nH]c(/C=C3\N=C(c4ccc[nH]4)C=C3OC)c2C)cc1)c1ccccc1	33.5%	68.1%	11.2%	69.1%	71.7%	89%	83.4%	90.5%	38.6%	58%	25.9%	64.7%	81.4%	43.5%	43%	29.3%	51.2%	20.8%	84.3%	95.6%
COc1cc(C(=O)N2CCN(c3ccccc3OC)CC2)c(N)cc1OCCCN1CCN(c2ccccc2OC)CC1	8.81% (active)	83.4%	80.3%	92.5%	110%	96.9%	89.9%	104%	85.2%	98.7%	98.2%	104%	104%	96.6%	69%	44.4%	79.4%	78.8%	119%	83.2%
CC1(C)OC2=C(CC1Br)C(=O)C(=O)c1ccccc12 (stereo not given)	-5.94% (active)	-90.9% (active)	-25.1% (active)	-97.9% (active)	-87.6% (active)	-84.5% (active)	-82% (active)	-89.3% (active)	-91.2% (active)	-58.5% (active)	-11.7% (active)	11.1%	-19% (active)	-73.7% (active)	-16.8% (active)	-99.7% (active)	-78.9% (active)	-77.3% (active)	-94% (active)	-42.9% (active)
CC(=O)N1C/C(=C/c2ccc(Cl)cc2)C(=O)/C(=C/c2ccc(Cl)cc2)C1	2.09% (active)	-56.4% (active)	-23.6% (active)	-92.8% (active)	-26.8% (active)	-30.1% (active)	-39.4% (active)	-32.2% (active)	-51.1% (active)	-5.84% (active)	-62.2% (active)	30.1%	15%	-76.8% (active)	-42.4% (active)	-52.1% (active)	-74.6% (active)	-79.6% (active)	-54.2% (active)	-0.636% (active)
N=C(N)c1ccc(-c2ccc(-c3cccs3)s2)s1	-68% (active)	-73.9% (active)	-74.3% (active)	-91.7% (active)	-29.3% (active)	-79.5% (active)	25.9%	-68.5% (active)	-79.5% (active)	-68.4% (active)	-79.5% (active)	-31.7% (active)	-13.4% (active)	-85.9% (active)	5.1% (active)	-9.08% (active)	-90.7% (active)	-75.7% (active)	-94.7% (active)	-0.961% (active)
COc1ccc(Nc2nc3ccc(NC(=O)NC4CCCCC4)cc3[nH]c2=O)cc1	77.1%	102%	70.8%	48.1%	91.4%	82.6%	68.8%	90.4%	103%	83.2%	106%	82.6%	100%	86.2%	94.7%	90.9%	94.6%	96.2%	93.1%	111%
